Our source for the outcome and AC50 values is PubChem BioAssay (EPA / NIEHS).

Several values for one entry are separate records, joined by “and”; a condition that tells them apart may be missing. Identical values can stand only once. Results filed as inconclusive are left out. Some compounds were tested as several samples or in several runs, with calls that do not always agree. Activity calls are given as the source filed them. How the source made its calls: active means hit-call score of the fitted dose curve at least 0.9, where 1 is the maximum; inconclusive means response in the unintended direction; inactive means score below 0.9.

Broadly, the AC50 is the midpoint of the concentration-response curve, whichever way the signal moves.

The target of this experiment is Cellular tumor antigen p53 (Homo sapiens) (UniProt P04637). As to the kind of experiment: TOX21_p53_BLA_p4_ratio: Tox21 HCT-116 p53 Agonism Beta-lactamase Assay, Ratio, Phase 4 (AID 2283601). The source says: TOX21_p53_BLA_p4 is a cell-based, single-readout assay that uses HCT116, a human intestinal cell line, […] in a 1536-well plate.TOX21_p53_BLA_p4_ratio is an assay readout measuring reporter gene via receptor activity and designed using inducible reporter (beta lactamase induction) detected with GAL4 b-lactamase reporter gene. The signal is derived from the ratio of cleaved (ch2) to uncleaved (ch1)reporter gene substrate used as the measure of target activity.Data from the assay component TOX21_p53_BLA_p4_ratio was analyzed into 1 assay endpoint. This assay endpoint, TOX21_p53_BLA_p4_ratio, was analyzed in the positive analysis fitting direction relative to DMSO as the negative control and baseline of activity. Using a type of inducible reporter, gain-of-signal activity can be used to understand changes in the reporter gene as they relate to the gene TP53. Furthermore, this assay endpoint can be referred to as a primary readout, because this assay has produced multiple assay endpoints where this ratio serves a reporter gene function to understand target activity. To generalize the intended target to other relatable targets, this assay endpoint is annotated to the DNA binding intended target family, where the subfamily is tumor suppressor.
Sequence of Cellular tumor antigen p53 (Homo sapiens) (P04637 whole entry, looked up, the tested form may be a part): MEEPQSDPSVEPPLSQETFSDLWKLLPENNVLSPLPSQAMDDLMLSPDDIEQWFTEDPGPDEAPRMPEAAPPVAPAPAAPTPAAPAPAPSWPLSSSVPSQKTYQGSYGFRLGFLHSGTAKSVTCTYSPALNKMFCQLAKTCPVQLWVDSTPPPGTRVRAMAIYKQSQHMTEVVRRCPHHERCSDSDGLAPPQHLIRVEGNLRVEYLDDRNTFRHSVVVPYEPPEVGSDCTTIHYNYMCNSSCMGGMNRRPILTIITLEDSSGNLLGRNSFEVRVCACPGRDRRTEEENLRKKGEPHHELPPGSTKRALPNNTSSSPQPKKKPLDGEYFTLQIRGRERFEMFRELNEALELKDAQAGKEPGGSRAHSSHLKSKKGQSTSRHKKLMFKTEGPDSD
Thawing Method: Place 14 mL of pre-warmed thaw medium into a 15 mL of conical tub. Remove the vial of cells to be thawed from liquid nitrogen and thaw rapidly by placing at 37C in a water bath with gentle agitation for 1-2 minutes. Decontaminate the vial by wiping with 70% ethanol before opening in a biological safety cabinet. Transfer the vial contents drop-wise into 14 mL of thaw medium in a sterile 15-mL conical tub. Centrifuge cells at 900 rpm for 4 minutes and resuspend in thaw medium. Transfer contents to the T75 tissue culture flask containing Thaw Medium and place flask in a humidified 37C/5% CO2 incubator. Switch to growth medium at first passage.Propagation Method: Aspirate medium, rinse once in DPBS, add 0.25% Trypsin/EDTA and swirl to coat the cell evenly. Add an equal volume of Growth Medium to inactivate Trypsin after 2-3 minutes incubation at 37C. Centrifuge cells at 900 rpm for 4 minutes and resuspend in growth medium. Cell should be passage or fed at least twice a week.Assay Protocol: Harvest cells from culture in growth medium and resuspend in assay medium. 2.2 Dispense 4000 cells/5 uL/well into 1536-well black/clear bottom plates using a Multidrop dispenser. After the cells were incubated at 37C for 5 hours, 23 nL of compounds dissolved in DMSO were transferred to the assay plate by a PinTool resulting in a 217-fold dilution. Incubate the plates for 16 hours at 37C, 5% CO2. Add 1 uL of 6X LiveBLAzer FRET B/G (CCF4-AM) Substrate Mixture to each well using a BioRAPTR dispenser and incubate the plates at room temperature for 2 hours. Measure fluorescence intensity at 460 and 530 nm emission and 405 nm excitation by an Envision detector. Data is expressed as the ratio of 460nm/530nm emissions. Add 4 uL of Cell-titer Glo to each well using BioRAPTR and incubate the plates at room temperature for 2 hours. Measure fluorescence intensity by a VewLux plate reader.
Turning to `CC(=O)OCCOCCOCCOC(C)=O`, the result was inactive.

On to `CCCc1cc(=O)[nH]c(=S)[nH]1`, for which the outcome was inactive.

For the compound `Cc1ccc(C)c(C)c1`, the result was inactive.

As to `CCCCCCOCCO`, the result was inactive.

Turning to `CCCCCCCCCCCC(=O)OC`, the outcome was inactive.

For `Cc1cc(NC(=O)C(=O)O)cc(C)c1Oc1ccc(O)c2c1CCC2`, the result was inactive.

As to `O=C(O)Cc1ccccc1Nc1c(Cl)cccc1Cl`, the outcome was inactive and the AC50 is 71.7 µM (active).

For `C1CCC(SSC2CCCCC2)CC1`, the result was inactive.

With `COc1cccc2c1C(=O)c1c(O)c3c(c(O)c1C2=O)C[C@@](O)(C(=O)CO)C[C@@H]3O[C@H]1C[C@H](N)[C@H](O)[C@H](C)O1`, the AC50 was 211 nM (active) and 437 nM (active).

In the case of `CCCCC(CC)COC(=O)CC(C(=O)OCC(CC)CCCC)S(=O)(=O)O` (stereo not given), the concentration at half-maximal activity (AC50) is 79.2 µM (active) [middle of 4 runs].

With `Nc1ccccc1N`, the result was inactive.

As for `OC[C@@H](O)[C@@H](O)[C@H](O)[C@H](O)CO`, the result was inactive.

As for `CC(C)c1ccc(C(=O)N=C(N)N)cc1S(C)(=O)=O`, the result was inactive.

Turning to `CCCCCCCCCCO`, the result was inactive.

Turning to `Cc1ccc(C(C)C)c(O)c1`, the result was inactive and the AC50 was 86.6 µM (active).

Regarding `CCOC(=O)CCC(=O)OCC`, the result was inactive.

As for `Cc1ccc2ncccc2c1`, the outcome was inactive.

In the case of `CCCCCCCCCCC`, the result was inactive.

As to `NCCO`, the outcome was inactive.

`COC(=O)c1ccc(O)cc1`: the result was inactive.

Consider `CC=Cc1ccc(O)c(OC)c1`, for which the result was inactive.

`O=[N+]([O-])C(CO)(CO)CO`: the result was inactive.

For `COCCOC[C@H](CC1(C(=O)NC2CCC(C(=O)O)CC2)CCCC1)C(=O)Oc1ccc2c(c1)CCC2` (stereo not given in full), the outcome was inactive.

As to `Cc1nc(-c2ccc3c(c2)CCN(CCC2CCC(NC(=O)/C=C/c4ccc(F)cc4)CC2)CC3)no1` (stereo not given), the result was inactive.

Turning to `O=C(N[C@@H](Cc1ccccc1)[C@@H](O)C(=O)N1C[C@@H](O)[C@@H](O)C1)c1cc2cc(Cl)ccc2[nH]1`, the result was inactive.

Consider `CCCCCCCC=O`, for which the outcome was inactive.

As for `Nc1nc(N)c2nc(CNc3ccc(C(=O)N[C@@H](CCC(=O)O)C(=O)O)cc3)cnc2n1`, the AC50 is 0.0582 µM (active) and the outcome was inactive.

Take `O=c1c(O)c(-c2ccc(O)c(O)c2)oc2cc(O)cc(O)c12`: the half-maximal activity concentration (AC50) is 22.8 µM (active) [middle of 4 runs].

For the compound `CC1(C)NC(=O)NC1=O`, the result was inactive.

With `Cc1cccc(Nc2cc(Cl)nc(SCC(=O)O)n2)c1C`, the outcome was inactive.

Take `Nc1ccc(S(=O)(=O)c2ccc(N)cc2)cc1`: the result was inactive.

For `CCCCCC(=O)O`, the result was inactive.

Take `Clc1cc(Cl)c(Cl)cc1Cl`: the outcome was inactive.

For `Cc1ccccc1Cl`, the outcome was inactive.

With `CCCCCCC(=O)OCC`, the result was inactive.

As for `O=c1[nH]cc(F)c(=O)[nH]1`, the AC50 is 3.73 µM (active) and 4.64 µM (active) and 5.42 µM (active).

For `CC(C)(C)c1cc(O)c(C(C)(C)C)cc1O`, the outcome was inactive.
